The results in this text go back to PubChem BioAssay AID485313 (National Center for Advancing Translational Sciences (NCATS), 2010).

Among all 320,000 compounds or so, about 7,600 (2.4%) were called active. Another 3% or so got no clear call; they are omitted. The call rests on the fitted dose curve; in most records, active means well fitted activation curve with a large enough effect; inconclusive means small, poorly fitted or top-dose-only effect; inactive means no such curve, though single readings can be large or run the other way. What follows is part of a selection rich in actives, with near analogues and random picks from the rest. A call without a number means that no potency is given here.
Potency means the concentration at half of the fitted maximal effect.

This experiment can be described thus: qHTS Assay for NPC1 Promoter Activators. Further: nearly all actives have a fitted effect of over 60% in size. The settings on record: Huh7 NPC1 promoter luciferase reporter, 24 h; series mostly up to 9.22 µM. Summed up: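 Luminescence read-out of NPC1 promoter-driven luciferase in stably transfected Huh7 cells; compounds delivered in DMSO and left 24 h at 37C, 5% CO2, qHTS titration format.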
For orientation: Quantitative high-throughput screening tests each substance at several concentrations.
In the case of `N#Cc1ccc(CN2CCN(CC(=O)Nc3ccccc3C(=O)NC3CC3)CC2)cc1`, the Potency entry is “inactive”.

Regarding `CCCCn1c(N)c(N(CC(C)C)C(=O)c2cnc(C)cn2)c(=O)[nH]c1=O`, the Potency entry was “inactive”.

For the molecule `Cc1n[nH]c(=O)c2c(NC(=O)CSc3cc(Cl)ccc3Cl)oc(C)c12`, the Potency result was “inactive”.

In the case of `Cc1cc(NC(=O)COc2ccc([N+](=O)[O-])cc2)no1`, the Potency entry is “inactive”.

For `CCCc1c(C(=O)O)cnn1-c1ccc(Cl)cc1`, the Potency entry was “inactive”.

Regarding `CNS(=O)(=O)c1cccc(C(=O)OCCCC(=O)c2ccccc2)c1`, the Potency result was “inactive”.

`CN(C)c1nc(-c2cccnc2)nc(-c2ccc(Cl)cc2)c1C#N`: the Potency entry was “inactive”.

For the molecule `COCCn1c(C)cc(C(=O)CSc2nnc(C3CC3)n2C2CC2)c1C`, the Potency result was “inactive”.

Turning to `COc1ccc([C@H]2CC(=O)C=C(/C=C/c3ccccc3)C2)cc1`, the Potency entry was “inactive”.

As to `CN1C(=O)/C(=C/C=C2\SCCN2C)OC1=S`, the Potency is 3980 nM (active).

Take `Cc1nc(-c2ccccc2)sc1C(=O)/C=C/N(C)C`: the Potency was 2820 nM (active).

For `CC1CC(=O)Nc2ccccc2N1C(=O)COc1ccc2cc(Br)ccc2c1` (centres undefined), the Potency result is “inactive”.

In the case of `Cc1nc(N)sc1N=Nc1c(C)n(C)n(-c2ccccc2)c1=O`, the Potency entry is “inactive”.

As for `O=C(NC(Nc1nc2ccc([N+](=O)[O-])cc2s1)(C(F)(F)F)C(F)(F)F)c1ccccc1`, the Potency result was “inactive”.

As for `Cc1ccc(-c2csc(NC3OC(=O)c4ccccc43)n2)cc1` (centres undefined), the Potency result was “inactive”.

In the case of `Cc1cc(NC(=O)CSc2nc3c(cc2C#N)CCCCC3)no1`, the Potency was 1410 nM (active).

Regarding `NC(=O)NCCCC(=O)O`, the Potency entry was “inactive”.

Regarding `Cc1noc(C)c1C(=O)NCC1COc2ccccc2O1` (centres undefined), the Potency result was “inactive”.

Turning to `COc1cc2c(cc1OC)/C(=C/C(=O)c1ccc(NC(C)=O)cc1)NCC2`, the Potency entry was “inactive”.

In the case of `COc1ccccc1-c1nnc(SCC(=O)N2CC(C)CC(C)C2)o1` (centres undefined), the Potency entry is “inactive”.

Turning to `COc1ccc(-c2csc(Cc3nc(O)cs3)n2)cc1`, the Potency is 3550 nM (active).

Consider `CN(C)c1nnnn1-c1ccc(Cl)cc1`, for which the Potency entry was “inactive”.

As to `CCN(CC(=O)Nc1ccc(NC(C)=O)cc1)C(=O)CSC(=S)N1CCCC1`, the Potency entry was “inactive”.

In the case of `CCN(CC)c1ccc(NC(=O)CN2C(=O)NC3(CCc4ccccc43)C2=O)cc1` (centres undefined), the Potency result is “inactive”.

In the case of `COC(=O)c1ccc(NCC(=O)c2ccccc2)cc1`, the Potency was 2510 nM (active).

In the case of `O=C(Nc1ccon1)c1cccc(Cl)c1`, the Potency entry was “inactive”.

Consider `CCC(C(=O)N1CCN(S(=O)(=O)c2sc(C(=O)O)c(C)c2C(=O)O)CC1)c1ccccc1` (centres undefined), for which the Potency entry is “inactive”.

`Cc1cc(C(=O)Nc2ccc(C)c(S(=O)(=O)N3CCOCC3)c2)c2ccccc2n1`: the Potency result was “inactive”.

Turning to `CCCOc1ccc(C(=O)NCCc2ccccc2)cc1`, the Potency is 447 nM (active).

`COc1cccc(/C=C2\C=C(c3ccc(C)cc3)OC2=O)c1OC(C)=O`: the Potency result was “inactive”.

On to `CCN(CC)S(=O)(=O)c1ccc(C)c(NC(=O)COc2ccc(Br)cc2Cl)c1`, for which the Potency entry is “inactive”.

In the case of `Cc1ccccc1-c1nc(C#N)c(NCc2ccco2)o1`, the Potency entry is “inactive”.

Regarding `COCC1CCCN(Cc2nc(-c3ccc4c(c3)OCO4)no2)C1` (centres undefined), the Potency result was “inactive”.

On to `CC(C(=O)NC1CCCC1)N1CCN(S(=O)(=O)c2ccccc2Cl)CC1` (centres undefined), for which the Potency entry was “inactive”.

Turning to `O=C(Nc1ccccc1N1CCN(C(=O)c2ccccc2)CC1)c1ccc2c(c1)OCO2`, the Potency result is “inactive”.

For `COc1cc(OC)cc(-c2c(-c3cccs3)c3cc(-c4ccc(OC)nc4)ccc3n2C)c1`, the Potency entry was “inactive”.

Regarding `CCc1cccc(C)c1N1C(=O)CN(Cc2ccccc2)C1=S`, the Potency result is “inactive”.

Turning to `O=C(OCC(=O)N1CCc2ccccc21)c1ccc([N+](=O)[O-])cc1`, the Potency entry was “inactive”.

On to `O=C(CN1C(=O)NC2(CCOc3ccccc32)C1=O)NCc1ccc(F)cc1` (centres undefined), for which the Potency result was “inactive”.

Turning to `O=C(/C=C/c1cccc([N+](=O)[O-])c1)OCC(=O)N1CCOCC1`, the Potency result is “inactive”.

Regarding `O=C(COC(=O)CNC(=O)C1CCCCC1)NCc1ccccc1`, the Potency entry is “inactive”.

For the molecule `CC(C)CNC(=S)Nc1ccc(F)cc1`, the Potency result was “inactive”.

For `COc1ccc(CNC(=O)c2ccc(Br)s2)cc1OC`, the Potency result was “inactive”.

`CC[C@H](C)C(=O)N[C@H]1CCCN1C(=O)/C=C/c1ccccc1`: the Potency entry is “inactive”.

As for `Cc1c(NC(=O)c2cc(-c3ccc(Br)cc3)on2)c(=O)n(-c2ccccc2)n1C`, the Potency result was “inactive”.

Take `Nc1ccc(N=Nc2ccccc2Cl)c(N)n1`: the Potency is 3160 nM (active).

Take `CC1(C)CC(=O)C=C(c2cccc3c2Oc2ccccc2S3)C1`: the Potency entry is “inactive”.

As to `Cc1c(C=O)n(C)n(-c2ccccc2)c1=O`, the Potency result was “inactive”.

For the molecule `CC(C)CNC(=O)c1cc(-c2ccc(Br)cc2)on1`, the Potency was 3160 nM (active).

Regarding `COc1ccccc1C(=O)Nc1ccc(OCC(=O)N2CCCCC2)cc1`, the Potency entry was “inactive”.

For `COc1cccc(CNC(=O)COC(=O)CN2C(=O)NC3(CCCCC3C)C2=O)c1` (centres undefined), the Potency entry was “inactive”.

Consider `COCCn1cnnc1SCC(=O)Nc1cccc(S(=O)(=O)N2CCCCC2)c1`, for which the Potency result is “inactive”.

`COc1ccc(-c2cc3ncccc3cn2)cc1`: the Potency was 2240 nM (active).

Take `Cc1sc(NC(=O)c2ccc3ncsc3c2)c(C(N)=O)c1C`: the Potency is 1580 nM (active).

Regarding `CCCC(=O)N1c2ccc(-c3csc(N)n3)cc2CC1C` (centres undefined), the Potency is 2820 nM (active).

`COc1ccc(/C=C2\CCc3ccccc3C2=O)c(OC)c1OC`: the Potency result was “inactive”.

For `O=C(NCC#CCSc1nnc(-c2cccc3ccccc23)o1)c1cccs1`, the Potency result was “inactive”.

Regarding `Cc1ccc(OCCCC(=O)Nc2ccc3c(c2)OCCO3)cc1`, the Potency entry was “inactive”.

As for `CC(C)C[C@H](NC(=O)[C@H](O)[C@H](N)Cc1ccccc1)C(=O)O`, the Potency result was “inactive”.

Consider `COC(=O)c1ccc(N2CCOCC2)c(NC(=O)c2ccc3c(c2)OCCO3)c1`, for which the Potency result was “inactive”.

Turning to `Nc1cccc(CCc2nc3ccccc3[nH]2)c1`, the Potency result was “inactive”.

For the molecule `CCN(CC(=O)Nc1c(F)cccc1F)C(=O)c1ccc(-c2ccc(C(C)=O)cc2)o1`, the Potency entry is “inactive”.

For `CCOC(=O)c1ccc(NC(=O)Cc2cccs2)cc1`, the Potency was 3550 nM (active).

As for `COC(=O)Cc1ccc(OC(=O)C2CCN(S(=O)(=O)c3ccc(OC)c(OC)c3)CC2)cc1`, the Potency result is “inactive”.

Take `O=C(CN1CCN(C2CCS(=O)(=O)C2)CC1)N1N=C(c2ccc(Cl)cc2)CC1c1ccco1` (centres undefined): the Potency entry was “inactive”.

Turning to `CN(C)C(=O)COC(=O)c1cccc(S(=O)(=O)N2CC3(C)CC2CC(C)(C)C3)c1` (centres undefined), the Potency result is “inactive”.

For `Fc1ccc2nc(N3CCCCC3)sc2c1`, the Potency is 3550 nM (active).

With `S=C(c1ccccc1)N1CCCC1`, the Potency entry is “inactive”.

For `Cc1ccc(N=C2NC(=O)c3cccc([N+](=O)[O-])c32)cc1`, the Potency result is “inactive”.
